Results reported in PubChem BioAssay (NCATS).
Values without a mark were called inactive. Calls of active or inactive are those of the source. Calls come from the whole dose curve; as a rule, active = well fitted curve in the direction sought with a large enough effect; inconclusive = small, poorly fitted or top-dose-only effect, or another doubt; inactive = no such curve, though single readings can be large; an effect the other way counts as inactive or inconclusive.

Test: Cellular Toxicity (caspase-3) HUV-EC-C (AID 656); note: potency is the fitted concentration of half-maximal effect;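 for caspase-3 activation: 0% = DMSO basal and 100% = 100 µM tamoxifen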
Conditions: HUV-EC-C cells, caspase-3 activation (apoptosis); series mostly up to 92.2 µM; caspase-3 activation: at the top concentration
Procedure, shortened: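 Luminescent caspase-3/7 activation (aminoluciferin substrate cleavage) in HUV-EC-C cells after 16 hr compound exposure, 37°C. Signal normalized to DMSO basal and 100 uM tamoxifen as 100%; AC50 from concentration-response fitted with the Hill equation.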

SMILES	caspase-3 activation [%]	Potency
CC(=O)c1ccc(S(=O)(=O)NC(=O)NC2CCCCC2)cc1	-0.517	–
CC/C(=C(\c1ccccc1)c1ccc(OCCN(C)C)cc1)c1ccccc1	–	63.1 µM (active)
CCn1cc(C(=O)O)c(=O)c2ccc(C)nc21	-4.54	–
O=c1[nH]cnc2c1ncn2[C@H]1CC[C@@H](CO)O1	0.643	–
O=c1c(O)c(-c2ccc(O)cc2)oc2cc(O)cc(O)c12	-3.93	–
O=c1cc(-c2ccc(O)cc2)oc2cc(O)cc(O)c12	-11.3	–
O=C(O)c1cc(O)c2c(c1)C(=O)c1cccc(O)c1C2=O	-7.65	–
O=C1NC(=O)C(c2ccccc2)(c2ccccc2)N1	-2.17	–
CC1=C(/C=C/C(C)=C/C=C/C(C)=C/C(=O)Nc2ccc(O)cc2)C(C)(C)CCC1	–	31.6 µM (active)
O=c1c(-c2ccc(O)cc2)coc2cc(O)ccc12	-7.11	–
CCCCC1C(=O)N(c2ccccc2)N(c2ccccc2)C1=O	-1.88	–
O=C(O)Cc1cccc2ccccc12	-1.93	–
CN(C)CCC(c1ccccc1)c1ccccn1 (centres undefined)	0.0901	–
CC(=O)O[C@]1(C(C)=O)CC[C@H]2[C@@H]3C=C(Cl)C4=CC(=O)[C@@H]5C[C@@H]5[C@]4(C)[C@H]3CC[C@@]21C	1.87	–
CCCNC(=O)NS(=O)(=O)c1ccc(Cl)cc1	-3.42	–

Test: Cellular Toxicity (caspase-3) SHSY5Y (AID 657);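 note: cells exposed to compound for 16 hours at 37 °C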
Conditions: SH-SY5Y caspase-3 activation, DMSO zero, 10 µM staurosporine = 100%; series mostly up to 91.7 µM; caspase-3 activation: at the top concentration
Procedure, shortened: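 Luminescent caspase-3/7 readout (aminoluciferin release) in SH-SY5Y cells after 16 h compound exposure in complete medium. Activity scaled between DMSO basal and 10 uM staurosporine as 100%; concentration-response fitted to Hill equation for AC50.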

SMILES	caspase-3 activation [%]
CC(=O)c1ccc(S(=O)(=O)NC(=O)NC2CCCCC2)cc1	-0.364
CCn1cc(C(=O)O)c(=O)c2ccc(C)nc21	0.798
O=c1[nH]cnc2c1ncn2[C@H]1CC[C@@H](CO)O1	1.72
O=c1c(O)c(-c2ccc(O)cc2)oc2cc(O)cc(O)c12	-2.74
O=c1cc(-c2ccc(O)cc2)oc2cc(O)cc(O)c12	-3.06
O=C(O)c1cc(O)c2c(c1)C(=O)c1cccc(O)c1C2=O	-3.8
O=C1NC(=O)C(c2ccccc2)(c2ccccc2)N1	-1.47
O=c1c(-c2ccc(O)cc2)coc2cc(O)ccc12	-5.45
CCCCC1C(=O)N(c2ccccc2)N(c2ccccc2)C1=O	0.978
O=C(O)Cc1cccc2ccccc12	0.401
CN(C)CCC(c1ccccc1)c1ccccn1 (centres undefined)	1.64
CC(=O)O[C@]1(C(C)=O)CC[C@H]2[C@@H]3C=C(Cl)C4=CC(=O)[C@@H]5C[C@@H]5[C@]4(C)[C@H]3CC[C@@]21C	-0.232
CCCNC(=O)NS(=O)(=O)c1ccc(Cl)cc1	1.27

Test: Cellular Toxicity (caspase-3) BJ (AID 658);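 note: cells exposed to compound for 16 hours; 0% = DMSO basal and 100% = 10 µM staurosporine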
Conditions: BJ fibroblasts, luminescence, normalized: DMSO 0%, staurosporine 100%; series mostly up to 91.7 µM; caspase-3 activation: at the top concentration
Procedure, shortened: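 Plated BJ cells (1000/well) rested 5 hr, received compound for 16 hr at 37 °C, then Caspase-Glo 3/7 reagent for 1 hr at room temperature before luminescence reading.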

SMILES	caspase-3 activation [%]
CC(=O)c1ccc(S(=O)(=O)NC(=O)NC2CCCCC2)cc1	0.0175
CCn1cc(C(=O)O)c(=O)c2ccc(C)nc21	0.742
O=c1[nH]cnc2c1ncn2[C@H]1CC[C@@H](CO)O1	-0.569
O=c1c(O)c(-c2ccc(O)cc2)oc2cc(O)cc(O)c12	-4.21
O=c1cc(-c2ccc(O)cc2)oc2cc(O)cc(O)c12	1.51
O=C(O)c1cc(O)c2c(c1)C(=O)c1cccc(O)c1C2=O	-5.76
O=C1NC(=O)C(c2ccccc2)(c2ccccc2)N1	-0.457
O=c1c(-c2ccc(O)cc2)coc2cc(O)ccc12	-6.97
CCCCC1C(=O)N(c2ccccc2)N(c2ccccc2)C1=O	-0.789
O=C(O)Cc1cccc2ccccc12	0.957
CN(C)CCC(c1ccccc1)c1ccccn1 (centres undefined)	-0.791
CC(=O)O[C@]1(C(C)=O)CC[C@H]2[C@@H]3C=C(Cl)C4=CC(=O)[C@@H]5C[C@@H]5[C@]4(C)[C@H]3CC[C@@]21C	-2.05
CCCNC(=O)NS(=O)(=O)c1ccc(Cl)cc1	0.176

Test: Cellular Toxicity (caspase-3) MRC-5 (AID 659);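 note: cells exposed to compound for 16 h at 37 °C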; note: potency is the fitted concentration of half-maximal effect;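 for caspase-3 activation: 0% = DMSO basal and 100% = 10 µM staurosporine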
Conditions: MRC-5 cells, luminescence; Potency: caspase-3 activation; series mostly up to 91.7 µM; caspase-3 activation: at the top concentration
Procedure, shortened: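 Apoptosis readout in MRC-5 cells: luciferase light generated after caspase 3/7 cleaves a peptide-aminoluciferin substrate, measured post 16 hr compound incubation at 37 °C.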

SMILES	caspase-3 activation [%]	Potency
CC(=O)c1ccc(S(=O)(=O)NC(=O)NC2CCCCC2)cc1	1.61	–
CCn1cc(C(=O)O)c(=O)c2ccc(C)nc21	1.61	–
O=c1[nH]cnc2c1ncn2[C@H]1CC[C@@H](CO)O1	-0.424	–
O=c1c(O)c(-c2ccc(O)cc2)oc2cc(O)cc(O)c12	-3.12	–
O=c1cc(-c2ccc(O)cc2)oc2cc(O)cc(O)c12	-3.09	–
O=C(O)c1cc(O)c2c(c1)C(=O)c1cccc(O)c1C2=O	-2.6	–
O=C1NC(=O)C(c2ccccc2)(c2ccccc2)N1	-1.55	–
CC1=C(/C=C/C(C)=C/C=C/C(C)=C/C(=O)Nc2ccc(O)cc2)C(C)(C)CCC1	–	31.6 µM (active)
O=c1c(-c2ccc(O)cc2)coc2cc(O)ccc12	-5.36	–
CCCCC1C(=O)N(c2ccccc2)N(c2ccccc2)C1=O	-0.257	–
O=C(O)Cc1cccc2ccccc12	0.334	–
CN(C)CCC(c1ccccc1)c1ccccn1 (centres undefined)	0.771	–
CC(=O)O[C@]1(C(C)=O)CC[C@H]2[C@@H]3C=C(Cl)C4=CC(=O)[C@@H]5C[C@@H]5[C@]4(C)[C@H]3CC[C@@]21C	-1.14	–
CCCNC(=O)NS(=O)(=O)c1ccc(Cl)cc1	0.785	–

Test: Cellular Toxicity (caspase-3) SK-N-SH (AID 661);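 note: cells exposed to compound for 16 hours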; note: potency is the fitted concentration of half-maximal effect;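 for caspase-3 activation: 0% = DMSO basal and 100% = 10 µM staurosporine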
Conditions: SK-N-SH caspase-3 activation, qHTS; series mostly up to 91.7 µM; caspase-3 activation: at the top concentration
Procedure, shortened: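 Luminescent Caspase-Glo 3/7 read-out after 16 hr compound exposure of SK-N-SH neuroblastoma cells at 37 °C. Signal increase normalized to DMSO (basal) and 10 uM staurosporine (100%); AC50 from Hill equation fits of qHTS concentration-response data.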

SMILES	caspase-3 activation [%]	Potency
CC(=O)c1ccc(S(=O)(=O)NC(=O)NC2CCCCC2)cc1	0.234	–
CCn1cc(C(=O)O)c(=O)c2ccc(C)nc21	-1.31	–
O=c1[nH]cnc2c1ncn2[C@H]1CC[C@@H](CO)O1	-1.2	–
O=c1c(O)c(-c2ccc(O)cc2)oc2cc(O)cc(O)c12	-0.816	–
O=c1cc(-c2ccc(O)cc2)oc2cc(O)cc(O)c12	5.2	–
O=C(O)c1cc(O)c2c(c1)C(=O)c1cccc(O)c1C2=O	-3.89	–
O=C1NC(=O)C(c2ccccc2)(c2ccccc2)N1	-1.04	–
CC1=C(/C=C/C(C)=C/C=C/C(C)=C/C(=O)Nc2ccc(O)cc2)C(C)(C)CCC1	–	31.6 µM (active)
O=c1c(-c2ccc(O)cc2)coc2cc(O)ccc12	-4.65	–
CCCCC1C(=O)N(c2ccccc2)N(c2ccccc2)C1=O	0.729	–
O=C(O)Cc1cccc2ccccc12	-0.985	–
CN(C)CCC(c1ccccc1)c1ccccn1 (centres undefined)	-0.316	–
CC(=O)O[C@]1(C(C)=O)CC[C@H]2[C@@H]3C=C(Cl)C4=CC(=O)[C@@H]5C[C@@H]5[C@]4(C)[C@H]3CC[C@@]21C	0.659	–
CCCNC(=O)NS(=O)(=O)c1ccc(Cl)cc1	0.554	–
